The results in this text go back to ChEMBL document CHEMBL1961873, “Compounds: GSK PKIS; Assays: Nanosyn kinase panel” (2012).

Each structure is given as a SMILES string. “And” between values parts separate entries of the source, which are not always exact repeats. Equal values may be shown once.

The subject of experiment [1] is Tyrosine-protein kinase ABL1 (Homo sapiens), P00519 [T315I]. As to conditions: at 1 µM.
Experiment [2] has as its system Tyrosine-protein kinase ABL1 (Homo sapiens), P00519 [Y253F]. As to conditions: at 0.1 µM.
Experiment [3] shares this test system. The note with it: at 1 µM.
Experiment [4] addresses Tyrosine-protein kinase ABL1 (Homo sapiens) (UniProt P00519). The note with it: at 0.1 µM.
Experiment [5] shares this target. The note with it: at 1 µM.
Experiment [6] deals with ALK tyrosine kinase receptor (Homo sapiens) (UniProt Q9UM73). The note with it: at 0.1 µM.
For experiment [7] the target is unchanged. As to conditions: at 1 µM.
The target of experiment [8] is Tyrosine-protein kinase ABL2 (Homo sapiens) (UniProt P42684). As to conditions: at 0.1 µM.
Experiment [9] has the same target. The note with it: at 1 µM.
Experiment [10] deals with Tyrosine-protein kinase receptor UFO (Homo sapiens) (UniProt P30530). The note with it: at 0.1 µM.
Chain of Tyrosine-protein kinase receptor UFO (Homo sapiens) (P30530 whole entry): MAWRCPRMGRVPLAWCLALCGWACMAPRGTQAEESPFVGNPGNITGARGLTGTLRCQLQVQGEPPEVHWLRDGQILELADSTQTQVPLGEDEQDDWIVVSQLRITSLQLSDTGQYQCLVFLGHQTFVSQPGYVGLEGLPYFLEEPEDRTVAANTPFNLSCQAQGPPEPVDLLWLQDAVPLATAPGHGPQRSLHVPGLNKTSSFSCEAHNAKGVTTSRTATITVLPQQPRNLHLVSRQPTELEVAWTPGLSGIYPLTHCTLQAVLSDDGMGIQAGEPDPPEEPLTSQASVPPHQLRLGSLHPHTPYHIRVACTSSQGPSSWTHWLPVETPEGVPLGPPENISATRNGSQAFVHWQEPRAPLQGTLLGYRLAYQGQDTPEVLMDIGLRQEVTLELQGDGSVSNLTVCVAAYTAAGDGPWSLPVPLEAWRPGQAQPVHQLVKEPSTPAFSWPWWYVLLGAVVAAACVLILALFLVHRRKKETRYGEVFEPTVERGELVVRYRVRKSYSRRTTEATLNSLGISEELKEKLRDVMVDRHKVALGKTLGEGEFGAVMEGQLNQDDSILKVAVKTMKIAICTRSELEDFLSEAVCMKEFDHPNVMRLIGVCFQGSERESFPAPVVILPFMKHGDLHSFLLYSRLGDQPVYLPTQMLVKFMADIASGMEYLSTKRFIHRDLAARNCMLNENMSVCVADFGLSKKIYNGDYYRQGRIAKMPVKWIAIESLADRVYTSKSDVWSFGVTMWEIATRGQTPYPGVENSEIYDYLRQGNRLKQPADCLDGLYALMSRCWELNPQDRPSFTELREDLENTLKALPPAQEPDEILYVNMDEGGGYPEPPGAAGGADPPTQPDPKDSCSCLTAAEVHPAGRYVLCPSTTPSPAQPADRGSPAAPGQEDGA

Chain of ALK tyrosine kinase receptor (Homo sapiens) (Q9UM73 19-1620 limits assumed): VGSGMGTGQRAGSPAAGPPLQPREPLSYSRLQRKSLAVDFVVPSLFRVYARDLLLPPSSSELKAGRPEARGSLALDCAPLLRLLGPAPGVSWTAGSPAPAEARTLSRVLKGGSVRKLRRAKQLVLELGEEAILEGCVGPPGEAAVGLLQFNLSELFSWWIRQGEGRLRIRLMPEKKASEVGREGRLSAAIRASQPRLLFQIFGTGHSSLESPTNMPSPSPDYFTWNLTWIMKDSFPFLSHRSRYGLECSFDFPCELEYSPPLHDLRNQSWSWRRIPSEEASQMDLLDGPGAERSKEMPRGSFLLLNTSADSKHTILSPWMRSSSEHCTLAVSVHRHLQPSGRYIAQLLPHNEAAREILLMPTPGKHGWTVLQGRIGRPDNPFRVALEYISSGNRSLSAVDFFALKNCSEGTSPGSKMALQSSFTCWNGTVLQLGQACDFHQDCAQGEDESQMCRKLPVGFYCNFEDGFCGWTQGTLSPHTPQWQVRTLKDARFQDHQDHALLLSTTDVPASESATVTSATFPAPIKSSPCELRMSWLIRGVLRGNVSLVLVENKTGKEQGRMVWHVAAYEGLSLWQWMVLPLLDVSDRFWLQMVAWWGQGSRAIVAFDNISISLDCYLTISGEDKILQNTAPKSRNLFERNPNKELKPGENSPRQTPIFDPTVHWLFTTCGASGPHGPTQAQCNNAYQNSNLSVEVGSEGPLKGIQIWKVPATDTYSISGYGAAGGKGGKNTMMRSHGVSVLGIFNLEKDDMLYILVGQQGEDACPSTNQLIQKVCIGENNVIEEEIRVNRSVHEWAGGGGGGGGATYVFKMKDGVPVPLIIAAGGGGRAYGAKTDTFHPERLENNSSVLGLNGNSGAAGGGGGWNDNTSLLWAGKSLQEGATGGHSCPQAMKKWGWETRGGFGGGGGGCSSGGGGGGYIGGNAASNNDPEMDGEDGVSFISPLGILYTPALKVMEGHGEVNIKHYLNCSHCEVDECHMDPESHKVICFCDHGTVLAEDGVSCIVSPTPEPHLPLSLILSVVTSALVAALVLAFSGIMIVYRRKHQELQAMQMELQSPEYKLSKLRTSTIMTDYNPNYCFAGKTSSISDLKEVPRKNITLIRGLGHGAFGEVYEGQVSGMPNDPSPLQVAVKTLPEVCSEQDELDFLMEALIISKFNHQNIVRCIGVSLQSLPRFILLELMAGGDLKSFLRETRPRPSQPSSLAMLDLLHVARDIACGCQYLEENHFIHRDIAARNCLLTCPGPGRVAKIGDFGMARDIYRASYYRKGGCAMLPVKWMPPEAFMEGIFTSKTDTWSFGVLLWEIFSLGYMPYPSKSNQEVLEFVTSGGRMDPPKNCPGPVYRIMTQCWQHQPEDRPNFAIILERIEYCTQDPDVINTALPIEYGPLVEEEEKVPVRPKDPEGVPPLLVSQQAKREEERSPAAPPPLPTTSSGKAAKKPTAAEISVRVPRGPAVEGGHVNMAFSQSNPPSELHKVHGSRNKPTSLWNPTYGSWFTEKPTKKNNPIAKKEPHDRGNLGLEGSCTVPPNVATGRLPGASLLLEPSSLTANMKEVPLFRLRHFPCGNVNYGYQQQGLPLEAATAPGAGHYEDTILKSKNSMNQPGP
Chain of Tyrosine-protein kinase ABL2 (Homo sapiens) (P42684 whole entry): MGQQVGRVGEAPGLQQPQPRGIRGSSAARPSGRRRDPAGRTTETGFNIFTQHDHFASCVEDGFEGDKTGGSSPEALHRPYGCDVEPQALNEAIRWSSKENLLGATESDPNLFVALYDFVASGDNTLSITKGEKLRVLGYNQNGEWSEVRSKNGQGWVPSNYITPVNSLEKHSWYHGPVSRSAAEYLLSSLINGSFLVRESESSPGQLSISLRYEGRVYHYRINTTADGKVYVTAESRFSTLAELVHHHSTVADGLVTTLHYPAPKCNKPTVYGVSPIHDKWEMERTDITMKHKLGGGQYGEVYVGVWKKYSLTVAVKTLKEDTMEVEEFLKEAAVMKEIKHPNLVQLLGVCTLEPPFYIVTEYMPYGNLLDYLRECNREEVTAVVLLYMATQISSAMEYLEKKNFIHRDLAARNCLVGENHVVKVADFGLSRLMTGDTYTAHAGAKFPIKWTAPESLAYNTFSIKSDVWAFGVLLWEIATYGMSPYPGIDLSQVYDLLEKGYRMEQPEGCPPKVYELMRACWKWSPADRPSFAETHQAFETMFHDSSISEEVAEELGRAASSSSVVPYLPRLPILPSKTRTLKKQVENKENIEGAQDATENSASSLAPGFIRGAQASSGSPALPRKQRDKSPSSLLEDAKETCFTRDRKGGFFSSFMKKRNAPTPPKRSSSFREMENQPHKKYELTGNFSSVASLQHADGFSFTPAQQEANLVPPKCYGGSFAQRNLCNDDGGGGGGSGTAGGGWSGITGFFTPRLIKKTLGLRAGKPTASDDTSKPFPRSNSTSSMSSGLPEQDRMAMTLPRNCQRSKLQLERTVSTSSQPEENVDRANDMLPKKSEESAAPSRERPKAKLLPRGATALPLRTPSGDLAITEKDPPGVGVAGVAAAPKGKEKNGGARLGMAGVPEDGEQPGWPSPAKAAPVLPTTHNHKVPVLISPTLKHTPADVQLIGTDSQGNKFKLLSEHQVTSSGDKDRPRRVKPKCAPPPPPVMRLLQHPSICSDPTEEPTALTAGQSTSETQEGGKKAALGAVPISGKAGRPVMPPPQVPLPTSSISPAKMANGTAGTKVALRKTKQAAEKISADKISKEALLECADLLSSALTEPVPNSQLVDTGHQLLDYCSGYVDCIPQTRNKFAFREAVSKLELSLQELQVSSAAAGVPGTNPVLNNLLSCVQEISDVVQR

Take `COc1ccc(Nc2ncc(-c3ccccc3)o2)cc1OC`: the inhibition was 18.9% in experiment [1]; 11.1% in experiment [2]; 54.3% in [3]; 7.03% in experiment [4]; 58% in [5]; 1.69% in experiment [6]. For the same molecule, the inhibition in experiment [7] worked out at 4.78%; in experiment [8], 9.21%; in experiment [9], 57.1%; in experiment [10] it was 0.18%.
Turning to `NS(=O)(=O)c1cccc(N/C=C2\C(=O)Nc3ccccc32)c1`, the inhibition is 8.55% in [1]; 5.67% in [2]; 11% in experiment [3]; 3.17% in [4]; 10.9% in experiment [5]; 2.94% in experiment [6]. In addition, the inhibition in experiment [7] is 12.7%; in experiment [8], 4.2%; in [9], 13.3%; in experiment [10] it was -7.48%.
With `CCS(=O)(=O)c1ccc(OC)c(Nc2ncc(-c3cccc(C(C)=O)c3)o2)c1`, the inhibition in [1] is 8.41%; in [2] it was 25.4%; in experiment [3], 72.3%; in experiment [4] it was 13.4%; in [5], 60.2%; in [6] it was 2.32%. In addition, the inhibition was 2.87% in [7], 13% in experiment [8], 60.8% in [9] and -3.14% in [10].
For `NC(=O)c1ccc2c(-c3ccnc(NCCCO)n3)c(-c3ccc(F)cc3)nn2c1`, the inhibition was 6.37% in [1]; 7.28% in [2]; 8.72% in experiment [3]; 4.37% in [4]; 13.2% in [5]; 3.18% in experiment [6]. Also, the inhibition was 7.82% in experiment [7], 4.85% in experiment [8], 10.1% in [9] and -6.77% in experiment [10].
For the molecule `Cn1c(-c2nonc2N)nc2cnccc21`, the inhibition was 1.83% in experiment [1]; 4.55% in experiment [2]; 0.38% in experiment [3]; 4% in experiment [4]; 4.6% in experiment [5]; 1.93% in [6]. Also, the inhibition is 3.93% in experiment [7], 2.62% in experiment [8], 7.75% in experiment [9] and -6.37% in [10].
With `FC(F)(F)CNc1nccc(-c2cnn3ncccc23)n1`, the inhibition in experiment [1] turned out to be 0.38%; in experiment [2] it was 0.37%; in [3], 2.04%; in experiment [4], 1.87%; in experiment [5], 4%; in [6], 2.79%. The inhibition was 3.31% in experiment [7], 0.3% in [8], 3.29% in [9] and -3.79% in [10].
For the molecule `CC(C)c1ccc(-c2cc(-c3c[nH]nc3-c3ccccn3)ccn2)cc1`, the inhibition in experiment [1] was 0.44%; in experiment [2], 1.59%; in experiment [3], 22.1%; in experiment [4] it was 7.53%; in experiment [5], 45.5%; in experiment [6] it was 1.28%. Further, the inhibition in experiment [7] was 3.08%; in experiment [8], 8.41%; in experiment [9] it was 16.6%; in experiment [10], -1.3%.
In the case of `CN1CCC(C(=O)Nc2n[nH]c3nc(-c4ccc(O)cc4)c(Br)cc23)CC1`, the inhibition is 22.5% and 15.6% in experiment [1]; 3.92% and 2.19% in experiment [2]; 15.1% and 9.74% in experiment [3]; 0.28% and 3.94% in experiment [4]; 10.7% and 12.2% in experiment [5]; 2.7% and 5.6% in [6]. The inhibition in experiment [7] was 31.6% and 35.4%; in experiment [8], -0.95% and 2.31%; in experiment [9], 4.33% and 4.83%; in experiment [10], -5.65% and -3.46%.
With `CCOc1ccc2c(-c3ccnc(Nc4cc(OC)cc(C(F)(F)F)c4)n3)cnn2n1`, the inhibition in [1] is 3.15%; in [2], 2.66%; in experiment [3], 7.81%; in experiment [4], 5.8%; in [5], 11.5%; in experiment [6], -0.08%. Further, the inhibition in experiment [7] came out at 1.27%; in experiment [8], 6.07%; in [9] it was 9.53%; in experiment [10], 0.45%.
Take `Nc1nonc1-c1nc2cnccc2n1C1CC1`: the inhibition in experiment [1] was 2.56% and 3.11%; in [2], 3.83% and 3.92%; in experiment [3], 4.12% and 4.54%; in experiment [4] it was 5.16% and -2.65%; in experiment [5], 8.03% and 2.25%; in [6] it was 2.63% and -1.89%. Also, the inhibition in experiment [7] is 5.84% and 0.48%; in experiment [8], 3.44% and -2.1%; in experiment [9] it was 5.37% and -2.96%; in [10], -7.63% and -3.39%.
With `Nc1nccc(-c2c(-c3ccc(F)cc3)ncn2C2CCNCC2)n1`, the inhibition in experiment [1] was 1.38% and 1.78%; in experiment [2], -2.62% and 1.74%; in [3], 3.43% and 4.65%; in [4], -2.44% and 0.45%; in [5] it was 7.89% and 5.4%; in [6], -2.83% and 0.4%. Moreover, the inhibition in experiment [7] is -1.85% and 1.82%; in experiment [8] it was -2.01% and -0.73%; in [9], 3% and 19.3%; in experiment [10], 3.6% and 1.09%.
On to `Cc1cc(O)cc(C)c1/C=C/c1cncc(C(=O)OC(C)(C)C)c1`, for which the inhibition amounted to 4.07% in experiment [1]; 9.34% in experiment [2]; 38.4% in [3]; 5.51% in experiment [4]; 31.9% in experiment [5]; 3.06% in [6]. Further, the inhibition was 5.54% in [7], 8.31% in experiment [8], 36.2% in experiment [9] and -3.22% in experiment [10].
For `c1ccc(-c2n[nH]cc2-c2ccnc(-c3ccc(OCCn4ccnc4)cc3)c2)nc1`, the inhibition in experiment [1] is 7.34%; in experiment [2], 31.8%; in experiment [3], 78.8%; in [4], 30.5%; in experiment [5], 68.8%; in [6], -0.73%. Moreover, the inhibition in [7] is 3.68%; in experiment [8], 5.73%; in [9], 56.4%; in experiment [10], -0.5%.
On to `CC1(C)CC(n2cnc(-c3ccc(F)cc3)c2-c2ccnc(N)n2)CC(C)(C)N1`, for which the inhibition in experiment [1] was 4.98%; in experiment [2], 8%; in experiment [3] it was 5.3%; in experiment [4], -0.56%; in experiment [5], 4.28%; in experiment [6], -0.41%. The inhibition in experiment [7] was 1.55%; in experiment [8], -1.89%; in experiment [9], 1.01%; in [10] it was -0.07%.
Take `Nc1ncnc2occ(-c3ccc(NC(=O)Nc4cc(C(F)(F)F)ccc4F)cc3)c12`: the inhibition in experiment [1] was 91.1% and 85%; in [2], 10.7% and 5.56%; in [3], 44.9% and 29.1%; in [4], 10.9% and 4.97%; in experiment [5], 58.9% and 35.7%; in experiment [6], 2.84% and -1.14%. Moreover, the inhibition is 22.8% and 12.6% in experiment [7]; 25.2% and 23.9% in [8]; 64.2% and 56.4% in experiment [9]; -3.96% and -3.19% in [10].
